Hits are enriched below; roughly 2.8% of the tested compounds scored in any of these assays.
CF NFkB inh: blocks PAF-induced NF-kB reporter in cystic fibrosis cells; AID 588850; inhibition, % at 5 µM; KKLEB NF-kB-GFP reporter, GFP fluorescence overnight; 0.86% of 360,000 active;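 active = at least 50% inhibition at 5 µM, scaled per plate between neutral and stimulator controls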;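 also: PAF is a Pseudomonas aeruginosa culture filtrate used as stimulus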
KKLEB tox: reduces viability of KKLEB cystic fibrosis airway cells. activity change (cytotoxicity), % at 5 µM. KKLEB CF airway cells viability, ATPlite luminescence, overnight; active compounds read low; cells stimulated with P. aeruginosa culture filtrate. 0.36% of 360,000 active. AID 602141;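 active = corrected activity change at or below -50% at 5 µM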
Peg3 promoter: Peg3 promoter activity inhibition | HeLa PEG-Prom luciferase reporter, luminescence, overnight | inhibition, % at 20 µM | 1.7% of 360,000 active | AID 588405;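 active = inhibition of at least 50% at 20 µM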
Beta2AR agonist: human beta-2 adrenergic receptor agonism by FAP; AID 504454; response, % (no concentration beside the values); Am2.2-beta2AR cells, FAP receptor internalization, flow cytometry; P07550; 0.43% of 340,000 active;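 active = response above a set limit, near 3 SD of response in nonfluorescent compounds, cut at about 42% in these data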
Target sequence (P07550 whole entry, looked up): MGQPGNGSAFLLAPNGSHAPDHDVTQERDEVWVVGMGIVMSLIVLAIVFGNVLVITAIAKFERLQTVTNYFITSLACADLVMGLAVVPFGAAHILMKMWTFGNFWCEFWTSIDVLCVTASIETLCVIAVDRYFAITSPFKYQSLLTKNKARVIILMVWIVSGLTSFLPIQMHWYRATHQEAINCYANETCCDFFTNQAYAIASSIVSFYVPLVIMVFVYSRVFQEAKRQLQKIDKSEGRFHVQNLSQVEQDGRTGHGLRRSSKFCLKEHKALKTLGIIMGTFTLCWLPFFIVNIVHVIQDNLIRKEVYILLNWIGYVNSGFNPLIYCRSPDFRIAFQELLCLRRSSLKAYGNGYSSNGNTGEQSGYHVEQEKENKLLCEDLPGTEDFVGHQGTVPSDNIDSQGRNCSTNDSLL
HIF-2a block: blocks HIF-2a reporter activity; 786-0 RCC cells HIF-2a reporter, luciferase luminescence, overnight; inhibition, % at 18.8 µM; 0.72% of 360,000 active; AID 624352;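 active = inhibition of the luminescence signal of 40% or more relative to plate controls, in a single-dose primary screen at 18.75 µM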
TRPM1 prom inh: MITF TRPM1 promoter inhibition in SK-MEL-5 cells; SK-MEL-5 TRPM1 promoter luciferase, 24 h; inhibition, % at 12.5 µM; 0.83% of 330,000 active; AID 488899;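 active = mean inhibition across replicates of 60% or more, whatever share of single replicates reaches that level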
Mdm2-MdmX confirm: Mdm2/MdmX (human) interaction inhibition, confirmed. inhibition, % at 8 µM. shares compounds with HIF-2a block. 99% of 740 active. SaOS-2 split-luciferase Mdm2/MdmX complementation, luminescence;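 active = mean inhibition of the luminescence signal across two replicates at or above 26 percent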
HIF-2a conf: HIF-2a inhibition, single concentration confirmation. inhibition, % at 18.8 µM. 56% of 1,800 active. shares compounds with HIF-2a block. 786-0 RCC cells, HIF-2a luciferase reporter luminescence, overnight;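 active = mean inhibition across four replicates of at least 40 percent at the single tested concentration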
HIF-1a cs: inhibits HIF-1a reporter, a counter-screen for HIF-2a inhibitors; inhibition, % at 18.8 µM; MiaPaCa-2 HIF-1a luciferase reporter, desferoxamine, overnight; 72% of 1,800 active; shares compounds with HIF-2a block;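 active = mean inhibition of the reporter signal across four replicates at the single tested dose of 50% or more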
A number is an active result; - = inactive; . = no result shown; ! = a repeat was not active.

SMILES | CF NFkB inh | KKLEB tox | Peg3 promoter | Beta2AR agonist | HIF-2a block | TRPM1 prom inh | HIF-2a conf | HIF-1a cs | others
c1ccc(N2[C@@H]3c4ccccc4C[C@H]2c2ccccc23)cc1 | . | . | . | . | - | . | . | .
C/C(=N/Nc1ccc(C(=O)c2c(C)cc3ccccn23)cc1[N+](=O)[O-])c1ccc(O)cc1 | - | - | - | - | - | - | . | .
COc1cc(F)ccc1-c1csc(C(NC(C)=O)c2cccc(F)c2)n1 (stereo not drawn) | - | - | - | . | - | . | . | .
O=[N+]([O-])c1ccc2c(c1)nc1n2CCN(CC2CCCO2)C1 (stereo not drawn) | - | - | - | - | - | - | . | .
COCC(=O)Nc1ncc(S(=O)(=O)c2ccc([N+](=O)[O-])cc2)s1 | - | - | - | - | - | - | . | .
O=C(CCCSc1nc2ccccc2s1)NC1=NCCS1 | - | - | - | - | 72.2 | - | 84.9 | -
CCCNC(=O)C1(C)CCCN(C(=O)Cc2cccc(OC)c2)C1 (stereo not drawn) | - | - | - | . | - | . | . | .
Clc1nc2c(-c3ccccc3)nnn2c2ccccc12 | - | - | 103 | - | - | - | . | . | Mdm2-MdmX confirm=103
CCn1nc([N+](=O)[O-])c(C(C#N)c2nc3cc(C(F)(F)F)ccc3s2)c(Cl)c1=O (stereo not drawn) | 61 | - | - | - | - | - | . | . | Mdm2-MdmX confirm=97
COc1ccc([C@H]2CC(=O)C[C@@H](CCn3cc(C)nn3)O2)cc1 | . | . | . | . | - | . | . | .
COc1ccc(/C=C/C(=O)c2ccc([N+](=O)[O-])o2)cc1OC | . | . | . | . | . | . | . | . | Mdm2-MdmX confirm=99.4
CCc1ccc(OCC(=O)NC(=S)Nc2ccc(C(=O)O)cc2)cc1 | - | - | - | - | - | - | . | .
Cc1cc(=O)oc2cc(O)cc(O)c12 | - | - | - | - | - | - | . | .
C#CCN(C[C@@H]1[C@@H](OC(=O)NCc2ccccc2F)[C@@H](OC(=O)NCc2ccccc2F)Cn2c(=O)ccc(=O)n21)S(=O)(=O)c1ccc(C)cc1 | 76.7 | -85.2 | 96.7 | . | 95.2 | . | 97.1 | 106.4
Cc1ccc(NC(=O)c2cc3ccccc3oc2=O)cc1S(=O)(=O)N(C)C | - | - | 77 | - | 81 | 76 | 88 | 88
CC(=O)c1ccc(NC(=O)c2cnn3ccccc23)cc1 | - | - | - | - | 75.3 | . | 86.3 | -
Clc1ccc(-n2ncc3c(N4CCCCCC4)ncnc32)cc1 | - | -52.2 | - | - | 65.9 | 71.0 | 83.6 | 101.7
COc1ccc(C(=O)/C=C/C(=O)N(CC(=O)NC2CCCCC2)Cc2ccc(F)cc2)c(O)c1 | - | - | 102.0 | 123.3 | 63.8 | 99.1 | 58.4 | 105.1
O=C1NC[C@@H](CCCCN2CCN(CCc3ccccc3)C(=O)C2=O)N(CCc2ccc(O)cc2)C1=O | . | . | . | . | - | . | . | .
CC(C)Oc1ccc2ccccc2c1CNC[C@H]1O[C@@H](n2ccc(=O)[nH]c2=O)[C@H](O)[C@@H]1O | - | - | - | . | - | . | . | .
CC1(C(=O)Nc2ccc3c(c2)OCO3)CCN1C(=O)CCC1CCCC1 (stereo not drawn) | - | - | - | . | - | . | . | .
CCOc1ccc(-n2c(SCC(=O)Nc3ccc(Br)cc3)nc3n[nH]c(C)c3c2=N)cc1 | - | - | - | - | - | - | . | .
C=CS(=O)(=O)c1ccc(Oc2ccc(S(=O)(=O)C=C)cc2)cc1 | 99 | -56 | 107 | 42 | 90 | 89 | 90 | 106
COc1cc(OC)cc(-c2cc3nc(C)c(CCC(=O)Nc4nc(C)cs4)c(C)n3n2)c1 | - | - | - | - | 43.3 | . | 54.9 | -
Clc1ccccc1OCc1nnc(-c2ccccc2Br)o1 | - | - | - | - | - | - | . | .
SMILES | CF NFkB inh | KKLEB tox | Peg3 promoter | Beta2AR agonist | HIF-2a block | TRPM1 prom inh | HIF-2a conf | HIF-1a cs | others
COCCN1CCn2c(nc3cc([N+](=O)[O-])ccc32)C1 | - | - | - | - | 69 | - | - | -
CC(C)c1c(C(=O)Nc2ccccc2)c(-c2ccccc2)c(-c2ccc(F)cc2)n1CC[C@@H](O)C[C@@H](O)CC(=O)O | - | - | - | . | 40.0 | . | - | -
O=C(Cn1nnc(-c2ccc(F)cc2)n1)N1CCCCC1 | - | - | - | - | - | - | . | .
Cc1ccc(Cl)cc1NC1=C/C(=N\S(=O)(=O)c2cccs2)c2ccccc2C1=O | 92 | -105 | 110 | 45! | 90 | 90 | . | . | Mdm2-MdmX confirm=102
CCn1cnc2cc(NCc3ccc(OC)cc3)ccc21 | - | - | - | - | - | - | . | .
CCCCn1nnnc1C(c1ccccc1)N1CCN(c2cccc(C)c2C)CC1 (stereo not drawn) | . | . | . | . | - | . | . | .
CCOC(=O)c1ccc(Oc2nc(NC(C)(C)C)nc(N(C)C)n2)cc1 | - | - | - | - | 44 | - | 50 | -
Cc1ccc(C(=O)NCC(=O)N2CCN(c3ccccc3O)CC2)s1 | - | - | - | . | - | . | . | .
COC(=O)c1cccc(-c2noc(-c3ccccc3F)n2)c1 | - | - | - | - | 52 | - | 65 | -
COC(=O)c1ccc(CSc2ccccc2NC(=S)Nc2cccc(C(F)(F)F)c2)o1 | - | - | - | . | - | . | . | .
CCOc1ccc(C=NNC(=O)c2cccc3ccccc23)cc1OCC | - | - | - | - | - | - | . | .
COc1cc(OC)cc(-c2nnc(Nc3nc4c(F)cccc4s3)o2)c1 | - | - | - | - | 72 | - | 85 | -
Cc1ccc(OCCn2cc(C(=S)N3CCCC3)c3ccccc32)cc1C | - | - | - | - | - | - | . | . | Mdm2-MdmX confirm=99.7
COc1ccc(C2c3ccc(O)cc3Oc3ncn4nc(-c5cccnc5)nc4c32)cc1OC (stereo not drawn) | - | - | - | - | 51.8 | - | - | 56.6
O=C(O)c1cccc(NC2=C(n3nnc4ccccc43)C(=O)c3ccccc3C2=O)c1 | - | - | - | - | - | - | . | .
O=C(CN1CCN(C(c2ccccc2)c2ccccc2)CC1)N1CCOCC1 | - | - | - | - | - | - | . | .
CC1(C(=O)Nc2cnc3ccccc3c2)CCN1Cc1ccc(-c2ccccc2)o1 (stereo not drawn) | - | - | - | . | - | . | . | .
COc1ccc(NC(=O)N(C)C[C@H]2OCc3cnnn3CCCC(=O)N([C@H](C)CO)C[C@@H]2C)cc1 | - | - | - | . | - | . | . | .
C[C@@H]1CN([C@@H](C)CO)C(=O)CCCn2nncc2CO[C@@H]1CN(C)C(=O)c1cc(-c2ccccc2)on1 | - | - | - | . | - | . | . | .
O=C(CCl)N(Cc1ccccc1)c1ccccc1 | 70 | - | - | - | - | - | . | . | Mdm2-MdmX confirm=103
COC(=O)c1ccccc1NC(=O)CSc1nc(Nc2ccccc2)nc(N2CCOCC2)n1 | - | - | - | - | 41 | - | - | 70
